Source: PubChem BioAssay (EPA / NIEHS)
Inconclusive results are not listed. Calls of active or inactive are those of the source. Rule for the calls, unless noted: active = hit-call score of the fitted dose curve at least 0.9, where 1 is the maximum; inactive = score below 0.9.

Legend:
[1] = ACEA_ER_80hr: ACEA Biosciences xCELLigence Real-Time Cell Analysis on Estrogen Receptor Agonism for Proliferation (AID 2282667; active = hit-call score of the fitted dose curve at least 0.9, where 1 is the maximum); conditions: T47D proliferation, impedance (xCELLigence), 80 h
In short: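 Impedance readout (RT-CES) of T47D proliferation at 80 h post-dose; gain of signal vs DMSO baseline. Compounds: 8 conc, 1:4 serial, top 100 uM final, ≤0.5% DMSO; biological duplicate.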

[2] = ATG_CRE_CIS: Attagene CIS-FACTORIAL HepG2 Assay for human cAMP Responsive Element (CRE) binding protein 3 (AID 2282926); conditions: HepG2 CRE cis-reporter, Attagene multiplexed mRNA; actives raise or lower the signal
In short: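 Endogenous CRE-binding activity in HepG2 is reported through a cis-regulated transfected reporter. Following a day of exposure, mRNA levels are determined by reverse transcription PCR and fluorescent fragment analysis; fits run in both directions versus DMSO.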

[3] = target: CCAAT/enhancer-binding protein beta (Homo sapiens) (UniProt P17676); assay: ATG_C_EBP_CIS: Attagene CIS-FACTORIAL HepG2 Assay for human CCAAT/Enhancer Binding Protein (C/EBP) beta (AID 2282927); conditions: HepG2 Attagene cis-factorial transcription factor reporter; actives raise or lower the signal
In short: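 RT-PCR/capillary electrophoresis fluorescence of reporter mRNA, 24 h post-dose, in HepG2 cells carrying transfected cis-promoter reporter units. Bidirectional curve fitting against DMSO baseline captures gain or loss of signal.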

[4] = ATG_CMV_CIS: Attagene CIS-FACTORIAL HepG2 Assay for human CMV (Internal Marker) (AID 2282928); conditions: HepG2 CMV promoter reporter, transcription factor profiling; actives raise or lower the signal;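 note: endpoint acts as a background internal control marker rather than a target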
In short: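 Cell system: HepG2, transiently transfected multiple reporter units under cis promoters. Exposure: 24 h. Detection: RT-PCR, FAM labeling, HpaI digestion, capillary electrophoresis. Analysis: bidirectional, DMSO baseline.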

[5] = ATG_DR4_LXR_CIS: Attagene CIS-FACTORIAL HepG2 Assay for human Liver X Receptor (LXR), DR4 submotif (AID 2282929); conditions: HepG2 Attagene DR4 cis-reporter, mRNA transcription; actives raise or lower the signal
In short: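 Endogenous factor activity at a DR4 cis-element is read as reporter mRNA in transiently transfected HepG2 cells. Exposure lasts 24 h; transcripts are amplified, fluorescently labelled and sized by capillary electrophoresis, with DMSO as baseline.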

[6] = target: Aryl hydrocarbon receptor (Homo sapiens) (UniProt P35869); assay: ATG_Ahr_CIS: Attagene CIS-FACTORIAL HepG2 Assay for human Aryl Hydrocarbon Receptor (Ahr) (AID 2282930); conditions: HepG2 AhR cis-factorial reporter transcription; actives raise or lower the signal
In short: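 HepG2 cells transiently transfected with cis-element-driven multiplexed reporter transcription units; endogenous transcription factor activity measured as reporter mRNA 24 h after dosing. RT-PCR, 6-FAM labelling, HpaI digestion, capillary electrophoresis; bidirectional fitting versus DMSO baseline.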

[7] = ATG_AP_1_CIS: Attagene CIS-FACTORIAL HepG2 Assay for human Activator Protein 1 (AP-1) (AID 2282931); conditions: HepG2 Attagene cis-factorial AP-1 reporter mRNA; actives raise or lower the signal
In short: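 Fluorescence of labelled PCR fragments separated by capillary electrophoresis gives reporter mRNA levels. HepG2 with transfected cis-regulated reporter units, 24 h exposure; DMSO serves as baseline for bidirectional curve fits.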

[8] = ATG_AP_2_CIS: Attagene CIS-FACTORIAL HepG2 Assay for human Activator Protein 2 (AP-2) (AID 2282932); conditions: HepG2 AP-2 cis-reporter, Attagene transcription factor profiling; actives raise or lower the signal
In short: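 Bidirectional curve fitting against DMSO was applied to reporter mRNA signals from HepG2 cells 24 h after dosing. Cis-promoter reporter units, transiently transfected, were read by RT-PCR plus capillary electrophoresis.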

[9] = ATG_BRE_CIS: Attagene CIS-FACTORIAL HepG2 Assay for human Bone Morphogenetic Protein (BMP) Response Element (BRE) (AID 2282933); conditions: HepG2 BMP response element reporter, Attagene transcription factor profiling; actives raise or lower the signal
In short: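 Endogenous transcription factor activity at a BMP response element was monitored in transfected HepG2 cells 24 h after dosing. Fluorescent RT-PCR products were resolved by capillary electrophoresis, and activity was fitted in both directions versus DMSO.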

[10] = target: Retinoic acid receptor alpha (Homo sapiens) (UniProt P10276); assay: ATG_DR5_RAR_CIS: Attagene CIS-FACTORIAL HepG2 Assay for human Retinoic Acid Receptor Alpha (RARE), DR5 submotif (AID 2282934); conditions: HepG2 Attagene cis-factorial RARE DR5 reporter, mRNA; actives raise or lower the signal
In short: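 HepG2 cells transiently transfected with multiplexed reporter units under cis (DR5 RARE) promoters, so endogenous transcription factor activity is measured. After 24 h compound exposure, reporter mRNA is quantified by RT-PCR with fluorescent labelling and capillary electrophoresis; bidirectional fitting versus DMSO.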

[11] = target: Transcription factor E2F1 (Homo sapiens) (UniProt Q01094); assay: ATG_E2F_CIS: Attagene CIS-FACTORIAL HepG2 Assay for human E2F Transcription Factor 1 (AID 2282935); conditions: HepG2 Attagene cis-reporter, E2F reporter RNA transcripts; actives raise or lower the signal
In short: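 Multiplexed cis-reporter assay: HepG2, transient transfection, 24 h dosing, mRNA quantitation by labeled RT-PCR and CE.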

[12] = ATG_E_Box_CIS: Attagene CIS-FACTORIAL HepG2 Assay for human Enhancer Box (E-box) (AID 2282936); conditions: HepG2 E-box cis-reporter transcription, actives raise or lower the signal
In short: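 Multiplexed CIS reporter system in transiently transfected HepG2 cells measures native transcription factor activity. Reporter RNA after 24 h exposure is profiled by RT-PCR-capillary electrophoresis.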

[13] = ATG_M_61_CIS: Attagene CIS-FACTORIAL HepG2 Assay for M61 Transcription Factor (Internal Marker) (AID 2282937); conditions: HepG2 Attagene CIS-FACTORIAL M61 internal marker reporter; actives raise or lower the signal
In short: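 This endpoint serves as an internal background control within a multiplexed HepG2 cis-reporter panel. Cells are exposed for 24 h; reporter mRNA is amplified, fluorescently labelled and sized by capillary electrophoresis, with DMSO as negative control.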

[14] = ATG_EGR_CIS: Attagene CIS-FACTORIAL HepG2 Assay for human Early Growth Response 1 (EGR1) (AID 2282938); conditions: HepG2 Attagene CIS-FACTORIAL EGR reporter mRNA; actives raise or lower the signal
In short: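 HepG2, transient MRTU transfection (cis promoters), 24 h compound. RNA → RT (oligo-dT) → PCR → 6-FAM labelling → HpaI cut → CE fluorescence. Bidirectional fit, DMSO baseline.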

[15] = ATG_M_19_CIS: Attagene CIS-FACTORIAL HepG2 Assay for M19 Transcription Factor (Internal Marker) (AID 2282939); conditions: HepG2 Attagene CIS-FACTORIAL M19 internal marker reporter; actives raise or lower the signal
In short: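 Background-control endpoint from a multiplexed HepG2 reporter panel. Cells carrying cis-regulated reporter constructs are treated 24 h, then reporter transcripts are amplified, fluorescently labelled and sized by capillary electrophoresis. DMSO defines baseline.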

[16] = ATG_Ets_CIS: Attagene CIS-FACTORIAL HepG2 Assay for human Erythroblast Transformation Specific (ETS) (AID 2282941); conditions: HepG2 ETS cis-reporter transcription, actives raise or lower the signal
In short: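 After transient cis-reporter transfection, HepG2 cells receive test chemical for 24 h. Reporter mRNA levels, measured by RT-PCR and capillary electrophoresis fluorescence, are analysed bidirectionally relative to the DMSO baseline.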

[17] = target: Hepatocyte nuclear factor 3-beta (Homo sapiens) (UniProt Q9Y261); assay: ATG_FoxA2_CIS: Attagene CIS-FACTORIAL HepG2 Assay for human Forkhead box A2 (FOXA2) (AID 2282942); conditions: HepG2 cis-reporter transcription factor activity, 24 h; actives raise or lower the signal
In short: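 Cells: HepG2, transient multiplex reporter transfection. Exposure 24 h. Detection: reporter-specific RT-PCR, fluorescent labelling, restriction digest, capillary electrophoresis. Analysis: bidirectional curve fit, DMSO as negative control.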

[18] = ATG_FoxO_CIS: Attagene CIS-FACTORIAL HepG2 Assay for human Forkhead box O (FoxO) (AID 2282943); conditions: HepG2 Attagene cis-reporter, FoxO element, mRNA; actives raise or lower the signal
In short: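 HepG2 cells transiently transfected with cis-promoter-driven multiple reporter transcription units; 24 h after chemical dosing, reporter mRNA quantified by RT-PCR, fluorescent primer extension, HpaI digestion and capillary electrophoresis. Bidirectional fitting versus DMSO baseline.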

[19] = ATG_GATA_CIS: Attagene CIS-FACTORIAL HepG2 Assay for human GATA Binding Protein (AID 2282944); conditions: HepG2 GATA cis-element reporter, Attagene multiplex mRNA; actives raise or lower the signal
In short: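 Endogenous transcription factor activity was captured through cis-promoter-driven reporters in transfected HepG2 cells. After 24 h exposure, reporter transcripts were quantified by RT-PCR with fluorescent capillary electrophoresis, and responses fitted both directions against DMSO.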

[20] = ATG_ERE_CIS: Attagene CIS-FACTORIAL HepG2 Assay for Estrogen Response Element (ERE) (AID 2282940); conditions: HepG2 ERE cis-reporter, Attagene RNA transcript; actives raise or lower the signal
In short: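 Cells used were human hepatoma HepG2, transfected with multiple reporter transcription units under cis-regulatory promoters. Reporter mRNA, read 24 h post-dosing via fluorescent RT-PCR products on capillary electrophoresis, was fitted bidirectionally relative to DMSO.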

Measured: AC50

Sequence of Transcription factor E2F1 (Homo sapiens) (Q01094 whole entry, looked up): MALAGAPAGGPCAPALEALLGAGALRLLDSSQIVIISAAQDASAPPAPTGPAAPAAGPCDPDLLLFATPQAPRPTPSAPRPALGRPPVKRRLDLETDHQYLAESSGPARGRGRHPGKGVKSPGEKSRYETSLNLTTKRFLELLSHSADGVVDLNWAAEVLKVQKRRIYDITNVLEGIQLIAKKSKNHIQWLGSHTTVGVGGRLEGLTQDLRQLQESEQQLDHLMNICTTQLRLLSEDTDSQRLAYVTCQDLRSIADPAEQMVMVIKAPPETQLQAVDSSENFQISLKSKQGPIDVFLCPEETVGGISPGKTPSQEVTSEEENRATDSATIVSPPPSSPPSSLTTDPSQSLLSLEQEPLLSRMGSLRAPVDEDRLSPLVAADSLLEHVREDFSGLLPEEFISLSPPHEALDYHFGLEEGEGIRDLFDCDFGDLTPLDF
Sequence of CCAAT/enhancer-binding protein beta (Homo sapiens) (P17676 whole entry, looked up): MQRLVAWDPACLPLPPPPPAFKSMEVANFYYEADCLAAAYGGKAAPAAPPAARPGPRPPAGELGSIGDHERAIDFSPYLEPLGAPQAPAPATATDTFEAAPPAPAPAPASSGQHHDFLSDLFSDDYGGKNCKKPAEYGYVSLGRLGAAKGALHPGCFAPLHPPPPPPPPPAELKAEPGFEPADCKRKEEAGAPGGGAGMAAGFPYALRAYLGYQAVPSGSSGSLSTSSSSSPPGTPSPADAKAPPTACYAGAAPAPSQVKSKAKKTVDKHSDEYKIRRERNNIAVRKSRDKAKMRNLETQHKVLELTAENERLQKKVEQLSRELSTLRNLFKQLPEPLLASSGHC
Sequence of Aryl hydrocarbon receptor (Homo sapiens) (P35869 whole entry, looked up): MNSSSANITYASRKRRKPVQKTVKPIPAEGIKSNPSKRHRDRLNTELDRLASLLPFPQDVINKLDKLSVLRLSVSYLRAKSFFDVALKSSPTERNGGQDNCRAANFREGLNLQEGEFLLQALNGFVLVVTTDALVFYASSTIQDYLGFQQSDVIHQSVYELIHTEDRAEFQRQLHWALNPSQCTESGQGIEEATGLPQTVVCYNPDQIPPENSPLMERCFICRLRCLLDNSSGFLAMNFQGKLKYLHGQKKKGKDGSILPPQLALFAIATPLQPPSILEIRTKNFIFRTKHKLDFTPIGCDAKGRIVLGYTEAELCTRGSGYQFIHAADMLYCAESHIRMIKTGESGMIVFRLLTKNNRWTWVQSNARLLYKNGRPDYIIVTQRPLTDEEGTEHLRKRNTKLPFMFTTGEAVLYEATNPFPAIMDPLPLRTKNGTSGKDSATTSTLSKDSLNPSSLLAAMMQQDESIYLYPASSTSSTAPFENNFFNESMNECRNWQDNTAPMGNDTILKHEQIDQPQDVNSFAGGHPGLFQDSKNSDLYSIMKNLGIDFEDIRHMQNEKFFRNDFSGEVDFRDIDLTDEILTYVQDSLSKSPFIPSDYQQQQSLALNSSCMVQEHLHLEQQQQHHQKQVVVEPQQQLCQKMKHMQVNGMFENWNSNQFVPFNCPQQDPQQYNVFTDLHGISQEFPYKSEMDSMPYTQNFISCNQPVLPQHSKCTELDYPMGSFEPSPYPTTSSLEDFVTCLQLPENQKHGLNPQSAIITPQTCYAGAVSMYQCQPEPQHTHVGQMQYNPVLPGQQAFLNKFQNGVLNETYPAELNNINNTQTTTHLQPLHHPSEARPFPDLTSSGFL
Sequence of Retinoic acid receptor alpha (Homo sapiens) (P10276 whole entry, looked up): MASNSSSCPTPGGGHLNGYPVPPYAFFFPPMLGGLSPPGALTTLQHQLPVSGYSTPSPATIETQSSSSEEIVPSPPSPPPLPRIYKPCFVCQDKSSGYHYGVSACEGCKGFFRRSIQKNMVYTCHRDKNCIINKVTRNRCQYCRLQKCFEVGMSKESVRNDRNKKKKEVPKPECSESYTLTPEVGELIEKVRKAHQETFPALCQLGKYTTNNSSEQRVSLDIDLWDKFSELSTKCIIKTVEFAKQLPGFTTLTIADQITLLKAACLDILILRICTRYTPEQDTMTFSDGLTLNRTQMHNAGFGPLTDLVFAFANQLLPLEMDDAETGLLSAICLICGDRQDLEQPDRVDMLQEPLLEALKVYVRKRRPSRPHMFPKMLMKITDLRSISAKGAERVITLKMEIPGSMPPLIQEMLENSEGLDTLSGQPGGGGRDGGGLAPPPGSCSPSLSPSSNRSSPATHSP
Sequence of Hepatocyte nuclear factor 3-beta (Homo sapiens) (Q9Y261 whole entry, looked up): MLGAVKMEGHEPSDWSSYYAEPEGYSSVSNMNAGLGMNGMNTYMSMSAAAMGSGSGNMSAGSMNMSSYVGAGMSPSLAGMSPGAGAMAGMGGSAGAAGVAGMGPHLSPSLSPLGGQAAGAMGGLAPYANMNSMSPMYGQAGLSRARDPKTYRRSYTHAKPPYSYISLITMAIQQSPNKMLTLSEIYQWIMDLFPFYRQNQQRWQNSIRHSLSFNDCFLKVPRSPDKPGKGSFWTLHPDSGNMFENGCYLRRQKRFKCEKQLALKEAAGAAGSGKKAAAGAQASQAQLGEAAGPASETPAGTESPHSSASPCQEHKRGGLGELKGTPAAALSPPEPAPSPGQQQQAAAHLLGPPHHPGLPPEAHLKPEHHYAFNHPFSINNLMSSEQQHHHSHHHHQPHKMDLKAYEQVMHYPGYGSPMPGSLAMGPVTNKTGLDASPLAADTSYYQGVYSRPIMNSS

CCCc1ccc(O)c(OC)c1
active: [5] 33.8 µM
not listed: [20]
inactive: all other assays above

CCCCC(CC)COS(=O)(=O)O (stereo not drawn)
not listed: [17]
inactive: all other assays above

COc1ccc(-c2coc3cc(O)cc(O)c3c2=O)cc1
active: [1] 0.673 µM | [4] 21.6 µM | [6] 27 µM | [7] 64 µM | [9] 67.2 µM
not listed: [13] | [20]
inactive: all other assays above

Oc1ccc(/C=C/c2cc(O)cc(O)c2)cc1
active: [4] 22.7 µM | [5] 100 µM | [20] 6.81 µM | [16] 153 µM
not listed: [15]
inactive: all other assays above

C=C(C)C(=O)OCCOC(=O)C(=C)C
not listed: [14] | [15] | [20]
inactive: all other assays above

CN1CCN(C)CC1
not listed: [14] | [17]
inactive: all other assays above

O=C(C=Cc1ccccc1)OCCc1ccccc1
active: [5] 24.8 µM | [20] 32.7 µM
not listed: [15] | [17] | [19]
inactive: all other assays above

C/C=C/C=C/CCCCCCCO
active: [5] 183 µM | [7] 127 µM | [9] 156 µM
not listed: [14]
inactive: all other assays above

COC(Cc1ccccc1)OC
not listed: [14] | [15]
inactive: all other assays above

CC1=CC=C(C(C)C)CC1
not listed: [10] | [19]
inactive: all other assays above

CC(C)(CO)COC(=O)C(C)(C)CO
not listed: [13] | [14] | [20]
inactive: all other assays above

CCC1(C)C(=O)N(Cl)C(=O)N1Cl (stereo not drawn)
active: [2] 27.6 µM | [3] 38.9 µM | [7] 67.4 µM | [14] 34.5 µM | [18] 29.8 µM
not listed: [13] | [15] | [16]
inactive: all other assays above

CCc1cccc(C)c1N
not listed: [14] | [19] | [20]
inactive: all other assays above

CO[Si](C)(C)OC
active: [6] 0.376 µM
not listed: [13]
inactive: all other assays above

CCC[Si](OC)(OC)OC
not listed: [13] | [20]
inactive: all other assays above

C1CCSC1
not listed: [14] | [16]
inactive: all other assays above
